Compound activity from PubChem BioAssay.
This is a sample that favours compounds with a hit; in the whole collection about 19% have one here.
IL-1B inflam inh = inflammasome signaling inhibition, IL-1 beta readout; THP-1 LPS/ATP IL-1B secretion, AlphaLISA, 16 h; hits give low values; activity change, % at 57.5 µM; 4.7% of 360,000 active; AID 743279; in the data active = activity change below about -50%; inconclusive = mostly about -30% to -49%
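Secreted IL-1B measured by AlphaLISA bead assay after 16 h compound exposure of THP-1 cells; compounds (final up to 57.5 uM) added 1 h before LPS (250 ng/mL) and ATP (1.25 mM) stimulation; lower signal means less secretion.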
HT1080-NT tox = kills 2HG-producing HT-1080-NT fibrosarcoma cells. HT-1080-NT fibrosarcoma viability, CellTiter-Glo ATP luminescence, 48 h. Potency, µM (titrated, usually from 46.1 µM), without a hit: at the highest dose activity, negative = less viability, actives largely listed as cytotoxic. 1.6% of 360,000 active. AID 686970;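 also: NT is the 2HG producing partner of a matched IDH1 knockdown line; potency is read from the fitted curve at half-maximal effect; 0% = DMSO-treated cells and -100% = media-only wells without cells; nearly all actives have a fitted effect of over 55% in size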
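Compounds were tested in concentration-response format on HT-1080-NT cells for 48 hours at 37 degrees C. Cell viability came from CellTiter-Glo luminescence; curves were classified by r2, response magnitude and activity.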
TDP1 cell noCPT = qHTS for Inhibitors of human tyrosyl-DNA phosphodiesterase 1 (TDP1): qHTS in cells in absence of CPT; DT40 Tdp1-/- hTDP1 cells, no CPT, ATP luminescence, 48 h; Potency, µM (titrated, usually from 46.2 µM), without a hit: at the top dose activity change, negative = growth inhibition, most hits filed as inhibitors; 15% of 420,000 active; also: potency is read from the fitted curve at half-maximal effect; nearly all actives have a fitted effect of over 55% in size
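Camptothecin absent (DMSO only). Human TDP1-complemented DT40 knockout cells, 400 cells/well, 37 °C for minimum 48 hr; ATP measured via CellTiter-Glo, 30 min dark incubation, luminescence.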
HT1080 IDH1KD tx = HT-1080 IDH1 knockdown cell toxicity (counter line). HT-1080 IDH1 knockdown viability, ATP luminescence, 48 h. Potency, µM (titrated, usually from 46.1 µM), inactives show at the highest dose activity, negative = toxicity, actives largely listed as cytotoxic. 2% of 360,000 active. AID 686971;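 also: potency is read from the fitted curve at half-maximal effect; 0% = DMSO wells and -100% = cell-free medium wells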
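Knockdown cells (IDH1KD HT-1080) received compounds 2 h after plating at 750 cells/well and were kept 48 h at 37 °C in 5% FBS RPMI. A CellTiter-Glo luminescence read gave % activity for curve fitting.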
TDP1 cell CPT = DT40-hTDP1 cell growth loss with CPT. chicken DT40 Tdp1-/-;hTDP1 cells + 20 nM CPT, ATP luminescence, 48 h. Potency, µM (doses to about 46.2 µM), for the others: top-dose activity change, negative = growth inhibition, most hits filed as inhibitors. 12% of 420,000 active. AID 686979; also: potency is read from the fitted curve at half-maximal effect; nearly all actives have a fitted effect of over 55% in size
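Cell growth measured by CellTiter-Glo luminescence after a minimum 48 h, 37 C compound exposure with 20 nM CPT in Tdp1-knockout DT40 cells stably expressing hTDP1, seeded 400/well; qHTS titration format.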
uPA surface inh = inhibitors of cell surface uPA generation | Potency, µM (doses to about 38.3 µM), without a hit: at the highest dose activity change, negative = inhibition, actives largely listed as inhibitors | 0.31% of 330,000 active | cell surface uPA generation assay, qHTS | AID 540303; active = well fitted inhibition curve with a large enough effect; inconclusive = small, poorly fitted or top-dose-only effect; inactive = no such curve, though single readings can be large or run the other way; tested in mouse RAW 264.7 cells; also: potency is read from the fitted curve at half-maximal effect; nearly all actives have a fitted effect of over 55% in size
Numbers without * were called inactive; u = inconclusive; x = no result given. Unless noted, calls follow the shape of the dose curve; as a rule, active = well fitted curve in the direction sought with a large enough effect; inconclusive = small, poorly fitted or top-dose-only effect, or another doubt; inactive = no such curve, though single readings can be large; an effect the other way counts as inactive or inconclusive. Unless noted, % is scaled to controls: 0 for no effect and ±100 for the full control effect.

SMILES | IL-1B inflam inh | HT1080-NT tox | TDP1 cell noCPT | HT1080 IDH1KD tx | TDP1 cell CPT | uPA surface inh
Cc1cc(-c2ccccc2)nc(N/N=C/c2ccc([N+](=O)[O-])cc2)n1 | -87* | -9% | u | -9% | u | -5%
O=C(NCCC1=CCCCC1)c1ccc2c(c1)sc1nc(-c3ccc(F)cc3)cn12 | x | x | u | x | -16% | x
Cc1nn(Cc2ccc(Cl)cc2Cl)c(Cl)c1/C=C/C(=O)OCC(=O)NCC(F)(F)F | 0 | -5% | 21µM* | -21% | -29% | 2%
O=C(Nc1ccccc1-c1nc2ccccc2[nH]1)c1ccc(N2C(=O)CCC2=O)cc1 | -10 | 2% | 9.2µM* | -1% | u | -4%
CCOC(=O)C(C)Oc1ccc2c(C)cc(=O)oc2c1C(C)=O (configuration not stated) | -10 | 25% | -3% | 6% | -4% | x
COc1cccc(C(O)c2nc(-c3cccc(F)c3)cs2)c1 (configuration not stated) | 24 | -23% | u | -23% | u | x
Cc1ccc(NC(=O)c2ccc(C(=O)c3ccccc3)cc2)nc1 | -14 | u | u | u | 18µM* | -8%
COc1cc(CNc2ncnc3c2ncn3[C@H]2CN(Cc3ccncc3)C[C@@H](CO)O2)cc(OC)c1OC | 74 | -3% | 13µM* | -13% | 13µM* | x
Cc1ccc(Cl)cc1N1CCN(c2nc3ccc(C(=O)c4ccccc4)cc3n3cnnc23)CC1 | x | x | 23µM* | x | 18µM* | x
O=C(CNc1ccc(C(F)(F)F)cc1)Nc1cccc(S(=O)(=O)N2CCCCC2)c1 | -59* | u | 16µM* | u | u | x
COc1cc(NC(=S)NCCO)c(OC)cc1Cl | -4 | -5% | -4% | -1% | -11% | 0%
CCSc1ncccc1C(=O)N[C@@H](CCSC)C(=O)OC | -21 | 17% | -15% | 15% | -1% | 3%
Cc1ccc(-n2nc(C(=O)N3CCOCC3)cc2-c2ccc(Cl)cc2)cc1 | -3 | -12% | u | -17% | u | -6%
CC(C)(C)[C@@H]1CCC(=O)N(CC[C@H](N=[N+]=[N-])c2ccccc2)CC1 | -24 | 2% | 18µM* | 1% | u | -15%
COc1ccccc1C(=O)Nc1ccnn1C1CCN(Cc2cn(C)c3ccccc23)CC1 | -22 | u | u | u | u | 10µM*
CCc1nn(CC(=O)Nc2ccc(NC(C)=O)cc2)c(=O)c2cc3sccc3n12 | x | x | -21% | x | -21% | x
NC(=O)c1c(NC(=O)c2cccnc2)sc2c1CCCC2 | -11 | u | -28% | 16% | -1% | -5%
O=S(=O)(Nc1cccc2cccnc12)c1ccccc1 | -104* | 26µM* | 8.2µM* | 23µM* | 13µM* | -4%
COc1ncc2nc(-c3ccc(Cl)cc3)c(=O)n(CCC#N)c2n1 | x | x | 2% | x | 22% | x
CCC(=O)N1CCN(c2ccccc2NC(=O)COc2cccc(C)c2)CC1 | -15 | 1% | -24% | 1% | u | -2%
CSc1nc2cc(S(=O)(=O)N3CCOCC3)ccc2s1 | 3 | -2% | -4% | -21% | -14% | x
O=C(Nc1cccnc1)c1ccc([N+](=O)[O-])cc1Cl | -16 | 24% | 4% | 19% | -15% | -6%
CCn1c(SCc2nc(-c3cccs3)no2)nnc1-c1c[nH]c2ccccc12 | -18 | -21% | 23µM* | u | u | 4%
Cc1oc2ncnc(N3CCOCC3)c2c1C(=O)NCc1ccccc1 | x | x | -13% | x | -7% | x
